UGM FP inh – M. tuberculosis UGM enzyme inhibitors, primary screen, biochemical, fluorescence polarization, single point; UDP-galactopyranose mutase (Mycobacterium tuberculosis (strain ATCC 25618 / H37Rv)), …; purified UGM, fluorescence polarization probe displacement; inhibition, % at 10 µM; 0.06% of 320,000 active; AID 504406, 2011; in the data active = inhibition above about 10%, passing the limit was not always enough
Target sequence (P9WIQ1 whole entry, looked up): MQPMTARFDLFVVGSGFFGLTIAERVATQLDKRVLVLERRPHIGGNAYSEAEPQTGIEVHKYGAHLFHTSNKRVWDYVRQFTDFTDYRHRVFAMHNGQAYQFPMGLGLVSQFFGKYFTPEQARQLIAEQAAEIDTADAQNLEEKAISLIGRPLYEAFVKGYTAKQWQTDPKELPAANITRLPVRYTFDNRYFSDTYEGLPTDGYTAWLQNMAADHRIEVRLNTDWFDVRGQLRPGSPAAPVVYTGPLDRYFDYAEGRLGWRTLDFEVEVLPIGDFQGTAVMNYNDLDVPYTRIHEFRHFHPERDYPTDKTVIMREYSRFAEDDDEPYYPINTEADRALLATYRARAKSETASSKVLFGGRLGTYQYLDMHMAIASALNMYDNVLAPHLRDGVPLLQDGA
Rv3671c protease – Rv3671c serine protease inhibitors, primary screen, biochemical, fluorescence polarization, M. tuberculosis H37Rv; P9WHR9; 0.048% of 320,000 active; AID 2606, 2010; inhibition, % at 5.96 µM; in the data active = inhibition above about 38%;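 also: extracellular domain of Rv3671c used as enzyme; 0% = enzyme with DMSO and 100% = no enzyme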
FBA Mtb inh – Mtb FBA enzyme inhibitors, primary screen, biochemical, fluorescence, strain H37Rv. purified M. tuberculosis FBA, fluorescence read-out. 2.3% of 360,000 active. inhibition, % at 1 µM. AID 588726, 2011;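 also: 0% = vehicle and 100% = reference inhibitor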
Mtb bLac sens – beta-lactam sensitization of Mtb H37Rv, H37Rv; 0.27% of 330,000 active; inhibition, % at 25 µM; M. tuberculosis H37Rv growth with meropenem, percent inhibition; call rule not given here;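 also: growth measured after seven days incubation then overnight dye step; 0% = bacteria only wells and 100% = bacteria with antibiotic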
FadD28 binding – inhibitors of FadD28 bisubstrate probe binding, primary screen, biochemical, fluorescence polarization, single point; AID 588549, 2011; Mycobacterium tuberculosis FadD28 fatty-acid-AMP ligase; 0.22% of 360,000 active; inhibition, % at 12.5 µM; in the data active = inhibition above about 8.5%, passing the limit was not always enough
GDH-TPI counter-1 – GDH-TPI coupling enzyme inhibitors, primary screen, artefact control for M. tuberculosis FBA inhibitor project, biochemical, absorbance, full deck | GDH-TPI coupled enzyme counterscreen, NADH absorbance | 1.2% of 360,000 active | AID 588335, 2011 | inhibition, % at 4.8 µM; in the data active = inhibition above about 30%;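 also: 0% = DMSO wells and 100% = wells lacking the enzyme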
Mtb FBA inh conf – M. tuberculosis aldolase blockers, biochemical, fluorescence, strain H37Rv, confirmation; purified M. tuberculosis FBA, fluorescence read-out; inhibition, % at 1 µM; 78% of 5,600 active; AID 651616, 2012; shares compounds with FBA Mtb inh;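 also: 0% = vehicle wells and 100% = reference inhibitor wells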
GDH-TPI counter-2 – GDH-TPI coupling enzyme inhibitors, artefact control for M. tuberculosis FBA inhibitor project, biochemical, fluorescence, high throughput; shares compounds with FBA Mtb inh; GDH-TPI coupled enzyme counterscreen; inhibition, % at 1 µM; 81% of 5,600 active; in the data active = inhibition above about 10%
The depositor's hits bear a star; ? = inconclusive; . = no result shown; + = active, no number. Only some compounds are listed: those with a hit (about 3.7% of all), similar ones and a draw of the others. Rule as the data show it, unless noted: active = inhibition above about 27%; inactive = the rest.

SMILES | UGM FP inh | Rv3671c protease | FBA Mtb inh | Mtb bLac sens | FadD28 binding | GDH-TPI counter-1 | Mtb FBA inh conf | GDH-TPI counter-2
COc1ccc(Nc2cc(C(=O)NCc3ccco3)c3ccccc3n2)cc1 | 1.4 | -4.9 | . | 2.5 | . | . | . | .
CCc1ccccc1N(C(=O)c1snc(C(N)=O)c1N)C(C(=O)NCC1CCCO1)c1ccc(OC)c(OC)c1 (stereo unspecified) | . | . | 62.0* | . | -0.1 | 24.4 | + | +
CCOC(=O)c1cc2c(=O)n3ccccc3nc2n(Cc2ccco2)c1=NC(=O)c1ccc(OC)cc1OC | -1.1 | 0.3 | 103.9* | -6.2 | -5.1 | 16.0 | 91.3* | 88.1*
COCCNC(=O)CCc1c(C)nc2c(c(C)nn2-c2ccc(C)cc2)c1C | 1.9 | -9.7 | 54.6* | -1.1 | -0.9 | 3.5 | 63.0* | 48.8*
O=C(/C=C/c1ccccc1)c1c(O)n(CCc2ccccc2)c(=O)[nH]c1=O | -0.5 | -3.5 | 0.5 | 99.4 | -3.5 | 7.9 | . | .
O=C(Cc1cccc(NC(=O)C2CCCN(C(=O)CCc3ccccc3)C2)c1)Nc1ccc(C(=O)N2CCCCC2)cc1 (stereo unspecified) | . | . | 1.7 | . | 0.3 | 0.0 | . | .
CCN(c1cccc(C)c1)S(=O)(=O)c1ccc2c(c1)oc(=O)n2C | -1.3 | 1.2 | 78.7* | -0.7 | 0.4 | 2.0 | 49.2* | 46.1*
Cc1cc(=O)oc2cc(OCc3cc4c(cc3Cl)OCO4)ccc12 | -0.4 | 1.9 | 0.6 | 1.9 | -0.9 | 2.3 | . | .
COc1cc(C)cc2oc(=O)c(CC(=O)N3C[C@H]4C[C@@H](C3)c3cccc(=O)n3C4)c(C)c12 | 2.8 | -4.7 | 80.6* | 8.8 | -3.2 | 3.9 | 139.0* | 123.6*
N#Cc1ccc(-c2nc3ccc(Cl)cn3c2Cc2cccc(F)c2)cc1 | . | . | 42.6* | . | -2.4 | . | + | 191.2*
Cc1cc(N=Cc2c(O)n(-c3cccc(Cl)c3)c(=O)c3ccccc23)no1 | 0.8 | -14.6 | 56.8* | 54.3 | -3.1 | 19.5 | 105.5* | 82.6*
CCc1nc2ccc(C(=O)NCCc3ccccn3)cn2c1N(CC)CCOC | . | . | 1.3 | . | 0.2 | -2.2 | . | .
CCOC(=O)c1c(-c2ccc(F)cc2)cn2ccccc12 | 0.6 | -2.1 | 98.7* | 1.0 | -2.0 | 23.4 | 139.1* | 100.4*
O=C(Nc1ccccc1F)c1coc(=O)c(Br)c1 | -0.4 | 0.6 | 107.2* | -6.9 | -3.5 | 14.2 | . | +
CCCCCC(=O)Nc1c(-c2ccc(OC)cc2)c(=O)c2ccccc2n1C | -1.0 | -4.1 | 28.1* | ? | -3.5 | 21.1 | 128.3* | 104.4*
COc1ccc(C(=O)N/N=C/c2ccc(N(C)c3ccccc3)cc2)cc1 | -0.2 | 3.5 | 40.9* | -5.7 | 3.9 | 26.1 | 109.4* | 99.0*
CCOC(=O)c1sc(C)c2c1NC1(CCCCC1)NC2=O | 3.3 | 9.1 | 32.3* | . | -1.0 | 2.9 | 110.3* | 103.8*
Cc1ccc(C2Oc3ccccc3C3=C2C(c2cccs2)n2ncnc2N3)cc1 (stereo unspecified) | -0.7 | -1.5 | 2.9 | 77.6 | 0.3 | 6.3 | . | .
COc1ccc(-c2cc3ccccc3[nH]2)cc1 | -1.8 | 7.1 | 29.1* | 6.0 | -2.3 | 0.5 | 73.7* | 61.7*
O=c1[nH]c2cc([N+](=O)[O-])ccc2c2cc(Br)ccc12 | . | . | -2.5 | . | -0.8 | 6.2 | . | .
Cc1[nH]c2ccccc2c1/C=N/NC(=O)CNC(=O)c1ccco1 | -1.9 | 4.1 | -0.3 | -1.2 | -1.1 | 16.4 | . | .
Cc1c(C(=O)NCc2ccc3c(c2)OCCO3)sc(=O)n1Cc1ccccc1C(F)(F)F | . | . | -1.1 | . | -3.6 | 9.1 | . | .
COC(=O)c1ccccc1Nc1ccnc(Cl)n1 | 3.0 | 1.9 | 4.6 | -6.5 | 0.4 | 12.5 | . | .
N=c1c(C(=O)NCCN2CCOCC2)cc2c(=O)n3ccccc3nc2n1Cc1ccc(F)cc1 | -0.8 | -9.2 | 40.3* | 7.1 | -4.1 | 0.0 | 102.8* | 80.7*
CCCCCCCn1c(=N)n(CC(O)c2ccco2)c2ccccc21 (stereo unspecified) | 1.1 | 2.0 | 6.9 | 3.4 | -1.4 | 3.9 | . | .
SMILES | UGM FP inh | Rv3671c protease | FBA Mtb inh | Mtb bLac sens | FadD28 binding | GDH-TPI counter-1 | Mtb FBA inh conf | GDH-TPI counter-2
COc1ccc(CCNS(=O)(=O)c2c(C)nc3scc(C)n3c2=O)cc1OC | -0.1 | 1.4 | -0.3 | 1.8 | . | 4.5 | . | .
CCN(CC)C(=O)c1cccc(-c2csc(C(C)(O)c3cccc(F)c3)n2)c1 (stereo unspecified) | . | . | 0.1 | . | -2.5 | 0.9 | . | .
N#Cc1nc(-c2ccccc2F)oc1NCc1cccc2c1OCO2 | 1.3 | -14.6 | 14.0 | 3.1 | -2.0 | 13.4 | . | .
CN1CCc2c(sc(NC(=O)C3CCCCC3)c2C(N)=O)C1 | -1.9 | 5.5 | 7.1 | -7.1 | 1.6 | -8.0 | . | .
Cc1cc(=O)oc2cc(OCC(=O)OCC(=O)Nc3ccc(C(C)C)cc3)ccc12 | -1.3 | -10.4 | 29.3* | 2.9 | -2.2 | 5.9 | 86.3* | 69.3*
CC1(C)CC(=O)C=C(Nc2ccc(O)cc2)C1 | . | . | 1.6 | . | -2.2 | 18.6 | . | .
COc1ccc(C(O)c2nc(-c3ccc(Cl)cc3)cs2)cc1 (stereo unspecified) | . | . | -3.3 | . | -3.3 | 5.4 | . | .
COC(=O)C1=CN(Cc2ccc(C)cc2)C=C(C(=O)OC)C1c1cc(OC)c(OC)c(OC)c1 | -1.4 | 0.5 | 32.7* | -2.4 | -2.4 | 12.4 | 91.4* | 73.0*
N#C/C(=C/c1ccc(Br)o1)C(N)=S | 0.2 | -2.6 | . | -1.3 | . | . | . | .
Cc1ccc(O)c(-c2cc3ccccc3[nH]2)c1 | -2.8 | 5.4 | 52.4* | 1.0 | -0.7 | 15.9 | 71.1* | 44.7*
Cc1ccc(-n2c(=O)c3c(c4cc(C)ccc4n3C)n(CC(=O)NCC3CCCO3)c2=O)cc1 (stereo unspecified) | . | . | 62.9* | . | -2.1 | 15.9 | 53.7* | 50.0*
COc1cccc(CNC(=O)c2ccc(Cl)c(S(=O)(=O)N3CCOCC3)c2)c1 | . | -2.2 | -0.8 | 5.8 | -0.3 | 0.6 | . | .
Nc1nonc1-n1nnc(C(=O)N/N=C/c2ccco2)c1CSc1ccc(Cl)cc1 | . | . | -0.7 | . | -3.4 | 13.3 | . | .
COc1cc2oc(=O)ccc2cc1[C@H](O)[C@@H](O)C(C)(C)O | -2.7 | 12.6 | 48.8* | -0.8 | -0.7 | 26.4 | 47.4* | 31.9*
Nc1c(Br)cc(Br)c2c1C(=O)c1c(cccc1S(=O)(=O)O)C2=O | . | . | -7.3 | . | 4.0 | 2.5 | . | .

Compound activity as filed in PubChem.
